# Screening data (PubChem BioAssay)
# Rows were chosen to be rich in hits. Some 19% of all compounds tested hit in one or more screens of this group.
# IL1B secr inh: inflammasome signaling inhibition, IL-1 beta readout. THP-1 LPS/ATP IL-1B secretion, AlphaLISA, 16 h; stronger effect = lower value. activity change, % at 57.5 µM. 360,000 tested, 4.7% active. AID 743279; in the data active = activity change below about -50%; inconclusive = mostly about -30% to -49%
#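 THP-1 cells pretreated 1 hr with compounds (up to 57.5 uM final), then stimulated with LPS (250 ng/mL final) plus ATP (1.25 mM final); secreted IL-1B measured by AlphaLISA after 16 hr, decreased signal indicating inhibition.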
# DT40 TDP1 no CPT: qHTS for Inhibitors of human tyrosyl-DNA phosphodiesterase 1 (TDP1): qHTS in cells in absence of CPT. DT40 Tdp1-/- hTDP1 cells, no CPT, ATP luminescence, 48 h. Potency, µM (series often up to 46.2 µM), usual class: inhibitors. 420,000 tested, 15% active; also: nearly all actives have a fitted effect of over 55% in size
#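 Chicken DT40 Tdp1-/- cells complemented with human TDP1, screened without camptothecin (DMSO vehicle only), 400 cells/well. Compounds pin-transferred, cells incubated at 37 °C for at least 48 hr. Growth read as ATP-dependent luminescence (CellTiter-Glo, 30 min at RT).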
# TDP1 cell CPT: DT40-hTDP1 cell growth loss with CPT. AID 686979. Potency, µM (top dose mostly 46.2 µM), usual class: inhibitors. 420,000 tested, 12% active. chicken DT40 Tdp1-/-;hTDP1 cells + 20 nM CPT, ATP luminescence, 48 h; also: nearly all actives have a fitted effect of over 55% in size
#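 Cell growth measured by CellTiter-Glo luminescence after a minimum 48 h, 37 C compound exposure with 20 nM CPT in Tdp1-knockout DT40 cells stably expressing hTDP1, seeded 400/well; qHTS titration format.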
# HT1080 IDH1KD tx: toxicity to HT-1080 IDH1 knockdown cells (counter line) | 360,000 tested, 2% active | HT-1080 IDH1 knockdown viability, ATP luminescence, 48 h | Potency, µM (series often up to 46.1 µM), usual class: cytotoxic
#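 IDH1KD HT-1080 cells, 750/well, RPMI + 5% FBS; compound pinned after 2 h settling; 48 h, 37 °C; CellTiter-Glo luminescence; % activity normalised to DMSO and no-cell wells; curves fitted, classed by r2 and efficacy.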
# HT1080-NT tox: kills 2HG-producing HT-1080-NT fibrosarcoma cells. 360,000 tested, 1.6% active. HT-1080-NT fibrosarcoma viability, CellTiter-Glo ATP luminescence, 48 h. AID 686970. Potency, µM (doses to about 46.1 µM), usual class: cytotoxic;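 also: NT is the 2HG producing partner of a matched IDH1 knockdown line; nearly all actives have a fitted effect of over 55% in size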
#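 HT-1080-NT fibrosarcoma cells (2HG-overproducing), 750 cells/well in RPMI with 5% FBS, dosed after 2 h and incubated 48 h at 37C. CellTiter-Glo luminescence normalized to DMSO and no-cell wells; concentration-response curves fitted and classed.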
# Numbers stand for hits; n = inactive; u = inconclusive; x = not tested or not shown; [ ] = another dose, or the depositor's remark. Unless noted, calls follow the shape of the dose curve; as a rule, active = well fitted curve in the direction sought with a large enough effect; inconclusive = small, poorly fitted or top-dose-only effect, or another doubt; inactive = no such curve, though single readings can be large; an effect the other way counts as inactive or inconclusive.
SMILES,IL1B secr inh,DT40 TDP1 no CPT,TDP1 cell CPT,HT1080 IDH1KD tx,HT1080-NT tox
COc1cc(=O)n2c(c1C(=O)NCc1ccco1)CCN(Cc1cccc(C)n1)CC2,x,n,n[9.04 µM],x,x
Cc1ccccc1NC(=O)c1c(-c2ccccc2)noc1C,n,9.2µM,12µM,n,n
CC(=O)Nc1nc2ccccc2n1Cc1ccc(Cl)cc1,n,u,23µM,16µM,u
Cc1ccc(C(=O)CCNc2ccccc2)o1,n,8.2µM,u,n,n
CN(CC(=O)Nc1ccccc1)CC(=O)Nc1ccc(F)cc1,n,n,n,n,n
Cc1ccc(/C=C/S(=O)(=O)NCCC(=O)NCc2ccc(F)cc2)cc1,n,u,n,n,n
Cc1ccc(-c2csc(N3CCC(C(N)=O)(N4CCCCC4)CC3)n2)cc1,n,20.6µM,u,n,n
Nc1ncnc2c1ncn2[C@@H]1O[C@H](C(=O)NCC2CCN(Cc3ccccc3)CC2)[C@@H](O)[C@H]1O,n,n,n,n,n
CCCCCCCCC(c1nc2ccccc2[nH]1)N1CCN=C1c1cc2ccccc2[nH]1 (stereo unspecified),-66,6.5µM,7.3µM,u,u
Cc1nc(C(=O)NNC(=O)c2c(-c3c(Cl)cccc3Cl)noc2C)cs1,n,16.4µM,u,u,u
COCCn1nnnc1CN1CCC(Cc2ccccc2)CC1,n,n,n,n,n
CCOCCCNC(=S)N1CCC(C(=O)c2ccc(C)cc2)CC1,n,u,18µM,n,n
Cc1cc(C)cc(OCC(=O)Nc2ccccc2N2CCCCC2)c1,n,u,u,n,n
CN(NS(=O)(=O)c1ccc(F)cc1)c1ncc(C(F)(F)F)cc1Cl,n,n,n,n,n
COc1ccccc1CNC(=O)CCNC(=O)c1ccco1,n,n,n,n,n
COc1cc(/C=N/Nc2ccccc2[N+](=O)[O-])cc(OC)c1O,n,6.51µM,u,n,n
COc1ccc(OC)c(Nc2nc(-c3ccncc3)nc3ccccc23)c1,n,7.31µM,18.4µM,n,n
CC1(C)CC(N2CCCC2)=CC(=[N+]2CCCCC2)C1,n,0.26µM,0.41µM,u,u
CC1(C(=O)NS(=O)(=O)c2ccc(Cl)cc2)CCN1C(=O)CCc1ccccc1 (stereo unspecified),n,n,u,n,u
OC(CNc1ccccc1)Cn1ccc2ccccc21 (stereo unspecified),n,n,u,u,n
Cc1ccc(Cn2ncc3c(N4CCN(c5ccccc5C)CC4)ncnc32)cc1,u,16µM,23µM,n,n
CC(=O)c1cccc(NC(=O)c2sc3nc4n(c(=O)c3c2C)CCCCC4)c1,n,23.1µM,u,n,n
O=S(=O)(c1ccc(F)cc1)N(Cc1nc(-c2ccccc2)no1)C1CCCCC1,x,16µM,u,x,x
COc1ccc(N2C(=O)c3ccc(C(=O)Nc4ccc(NC(C)=O)cc4)cc3C2=O)cc1,n,n,n,n,n
C=CCOc1ccccc1CN1CCC(Oc2ccc(C(=O)N3CCCCC3)cc2)CC1,n,21µM,u,n,n
SMILES,IL1B secr inh,DT40 TDP1 no CPT,TDP1 cell CPT,HT1080 IDH1KD tx,HT1080-NT tox
Cc1cc(C)nc(NNC(=O)c2ccccc2O)n1,n,u,u,n,n
N#Cc1ccccc1S(=O)(=O)N1CCN(C(=O)CN(Cc2ccco2)Cc2cccs2)CC1,n,16µM,u,n,n
CC(C)(C)c1cc(C(=O)Nc2cccnc2)cc(C(=O)Nc2cccnc2)c1,n,u,u,n,n
C=C(C)COc1ccc(-c2[nH]ncc2-c2ccccc2)c(O)c1,u,20.6µM,16.4µM,u,u
Cc1ccc(S(=O)(=O)N(C)C[C@@H]2Oc3ccc(NC(=O)CCC(F)(F)F)cc3CC(=O)N([C@@H](C)CO)C[C@@H]2C)cc1,n,5.8µM,4.1µM,4.6µM,2.1µM
CN(C)c1ccc(C2C=C(c3ccc(Cl)cc3OC(F)F)Nc3ncnn32)cc1 (stereo unspecified),n,18µM,9.2µM,u,u
COc1cc(C(=O)NCCc2sc(-c3cccc(F)c3)nc2C)cc(OC)c1OC,x,12µM,9.2µM,x,x
CC1CCc2cc(F)ccc2N1C(=O)c1ccc2c(c1)OCO2 (stereo unspecified),n,14.6µM,u,n,n
CCCCC(NC(=O)Cc1c(C)c2cc3c(-c4ccccc4)coc3c(C)c2oc1=O)C(=O)O (stereo unspecified),n,n,n,n,u
